# Assay outcomes: PubChem BioAssay, several laboratories
# The list is a sample of the results.
# CYP2C9 inh: inhibitors of human CYP2C9; P11712; CYP2C9 Supersomes, luciferin-H conversion, luminescence; inhibition, % at 5 µM; 96,000 tested, 20% active;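 active = blocking of liver enzyme CYP2C9 beyond about 50% at 5 µM, limit read from the data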
# PostGolgi yeast: growth inhibition of a yeast mutant, post-Golgi transport screen; post-Golgi transport phenotypic cell assay; inhibition, % at 10 µM; 98,000 tested, 0.9% active;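 note: yeast cells grown in 1536-well plates; yeast grown about 18 h at 30C before absorbance read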
# CYP2C19 act: cytochrome P450 2C19 (human) activation; P33261; recombinant CYP2C19, luciferin-H EGE luminescence; hits give high values; 0 = fully inhibited enzyme, 1 = untreated enzyme; activation factor at 5 µM; 96,000 tested, under 10 active; AID 1025;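 active = activation factor of at least 2 at 5 µM in the primary screen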
# Target sequence (P33261 whole entry, looked up): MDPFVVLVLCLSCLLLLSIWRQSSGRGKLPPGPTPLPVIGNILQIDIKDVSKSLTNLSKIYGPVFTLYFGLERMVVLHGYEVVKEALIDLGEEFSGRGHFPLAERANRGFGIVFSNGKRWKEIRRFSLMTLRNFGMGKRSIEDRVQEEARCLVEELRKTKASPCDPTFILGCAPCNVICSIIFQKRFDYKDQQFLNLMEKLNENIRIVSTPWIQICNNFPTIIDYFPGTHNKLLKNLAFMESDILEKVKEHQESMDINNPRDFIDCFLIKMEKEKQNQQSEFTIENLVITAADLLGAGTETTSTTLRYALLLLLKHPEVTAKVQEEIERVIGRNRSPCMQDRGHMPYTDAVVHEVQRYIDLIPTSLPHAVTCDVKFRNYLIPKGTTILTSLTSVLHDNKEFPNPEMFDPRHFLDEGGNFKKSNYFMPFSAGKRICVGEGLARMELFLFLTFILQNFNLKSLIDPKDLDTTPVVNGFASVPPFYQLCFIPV
# CYP2C19 inh: blocks human cytochrome P450 2C19. CYP2C19 Supersomes, luciferin-H EGE luminescence, 30 min. P33261. 96,000 tested, 21% active. AID 778. inhibition, % at 5 µM;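 active = CYP2C19 inhibition above a set limit at 5 µM in the primary screen, cut at about 50% in these data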
# CYP2C9 activ: increases human cytochrome P450 2C9 activity; 96,000 tested, 1.4% active; P11712; recombinant CYP2C9, luciferin-H conversion, luminescence; hits give high values; factor 1 = untreated enzyme, 0 = blocked; activation factor at 5 µM;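 active = activation factor of 2 or more for CYP2C9 at a 5 µM dose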
# PostGolgi ctrl: yeast control strain growth, post-Golgi counter-screen. efflux-deficient yeast background strain, growth absorbance A615, 16 h. inhibition, % at 10 µM. 98,000 tested, 5% active
# Numbers stand for hits; . = inactive; / = no result shown. Cut-off read from the data, not from the text of the source, unless noted: active = inhibition above about 30%; inactive = the rest.
SMILES,CYP2C9 inh,PostGolgi yeast,CYP2C19 act,CYP2C19 inh,CYP2C9 activ,PostGolgi ctrl
COC(=O)COc1ccc(S(=O)(=O)NCc2ccco2)cc1,.,.,.,59.6,.,.
CCOCCCNC(=O)c1cc2sc(Cl)cc2n1CC,.,38.7,.,52.1,.,.
CC(C)(C)c1cc(NC(=O)COc2ccc(Br)cc2)n(-c2ccccc2)n1,.,.,.,.,.,37
Nc1ccccc1-c1nnc(SCc2ccccc2F)[nH]c1=O,.,.,.,.,.,.
COCCCNCC(=O)c1c(N)n(Cc2ccccc2)c(=O)n(C)c1=O,.,.,.,.,.,.
[O-]/[N+](=C\c1ccncc1)c1ccccc1,.,.,.,.,.,.
COc1ccc(OC)c(C(=O)CSc2nnnn2C)c1,.,.,.,.,.,.
COc1cc(C(=O)OCC(=O)Nc2cc(C)on2)cc(OC)c1OC,.,.,.,.,.,.
Cc1nc(-c2ccccc2)nc2[nH]c(C(C)C)cc(=O)c12,81,.,.,.,.,.
CCOC(=O)C1CN(S(=O)(=O)c2ccc(C)cc2)CCN1S(=O)(=O)c1ccc(C)cc1 (stereo unspecified),77.8,.,.,95.8,.,.
CC(C)C1Nc2ccc(S(N)(=O)=O)cc2C2C=CCC21 (stereo unspecified),.,.,.,69,.,.
O=C(O)CSc1nnc(-c2ccncc2)n1Cc1ccccc1,.,.,.,.,.,.
CC(=O)c1cccc(NC(=O)c2cc3nc(C)cc(C)n3n2)c1,.,.,.,.,.,.
COc1ccc(-n2c(O)cnc2Nc2nc(C)cc(C)n2)cc1OC,.,.,.,.,.,32
COC(=O)c1ccc(Cn2nnc3ccccc3c2=O)o1,.,.,.,.,.,.
CCOC(=O)N1CCN(C(=O)CN(c2cccc(C(F)(F)F)c2)S(=O)(=O)c2ccccc2)CC1,.,.,.,.,.,.
CCn1c(CSc2nc(C)cc(C)n2)nnc1SCC(=O)Nc1cccc2ccccc12,.,.,.,.,.,.
O=C(c1cc2ccccc2oc1=O)N1CCN(Cc2ccc3c(c2)OCO3)CC1,.,.,.,.,.,.
CCOC(=O)c1c(-c2cccs2)csc1NC(=O)C(C)(C)C,.,.,.,.,.,.
COc1ccccc1NC(=O)CN1CCC(n2c(C)nc3cc(F)ccc32)CC1,.,.,.,.,.,.
COc1ccc(CN2CCN(S(=O)(=O)c3ccc(F)cc3)CC2)c(OC)c1OC,.,.,.,86.8,.,.
CCCCc1nc(NCCNC(=O)c2ccccc2)c(C#N)c2c1CSC(C)(C)C2,.,.,.,.,.,99
O=C(NCCN1CCN(Cc2ccccc2)CC1)C1c2ccccc2C(=O)N2CCc3ccccc3C12 (stereo unspecified),.,.,.,.,.,.
CCc1ccc2nc(-c3cccc(C)c3)nc(SCC(=O)NCC3CCCO3)c2c1 (stereo unspecified),75.1,.,.,60.5,.,.
CC1(C)Cc2c(c(N3CCOCC3)nc3sc4c(N5CCOCC5)nnnc4c23)CS1,78,.,.,.,.,.
SMILES,CYP2C9 inh,PostGolgi yeast,CYP2C19 act,CYP2C19 inh,CYP2C9 activ,PostGolgi ctrl
COc1cc(C)c(C(N)=O)c(OC)n1,.,.,.,.,.,.
COc1ccc(-n2c(SC)nnc2-c2c[nH]c3ccccc23)cc1,.,.,.,.,.,.
CCC(C)(C)C1CCc2c(sc(NC(=O)c3ccoc3C)c2C(N)=O)C1 (stereo unspecified),.,.,.,.,.,.
CC(Sc1nc(N2CCOCC2)c2c(c1C#N)CC(C)(C)OC2)C(=O)Nc1ccccc1 (stereo unspecified),/,.,/,/,/,.
Cc1nc2c3c(-c4ccccc4)c(-c4ccccc4)oc3ncn2n1,.,/,.,.,.,/
CC(c1ccccc1)N1CC(C(=O)N2CCN(c3ccc(F)cc3)CC2)CC1=O (stereo unspecified),.,.,.,.,.,.
CCn1c(SC(C)C(=O)OC)nnc1-c1c[nH]c2ccccc12 (stereo unspecified),.,.,.,66,.,.
COc1ccc(C(=O)NCCc2nnc(SCC(=O)Nc3ccccc3C(C)C)n2C)cc1,.,.,.,.,.,.
c1ccc(CN2CCN(c3nc(-c4ccccc4)nc4ccccc34)CC2)cc1,.,.,.,.,.,.
O=C(CCN1C(=O)c2ccccc2C1=O)Nc1ccccn1,.,.,.,.,.,.
CCCCOc1c(Br)cc(/C=C2\N=C(C)OC2=O)cc1OCC,.,.,.,.,.,.
O=c1oc(-c2cccs2)nc2scc(-c3cccs3)c12,.,.,.,.,.,.
O=C(Oc1ccccc1Cl)c1ccc(-n2cncn2)nc1,78,.,.,93,.,.
C=CCn1c(C)cc(C(=O)CSc2nnc3c(Cl)cc(Cl)cn23)c1C,.,.,.,77.7,.,.
CC(C)(C)Nc1ncnc2c1cnn2-c1ccccc1,63,/,.,.,.,/
Cc1cccc(NC(=O)CSc2ncnc3nc[nH]c23)c1,.,.,.,.,.,.
COCCNC(=O)C(OC(=O)c1cccs1)c1ccccc1 (stereo unspecified),.,.,.,.,.,.
Cc1ccc(C(=O)CSc2nnc(-c3ccco3)n2CC2CCCO2)cc1 (stereo unspecified),.,.,.,.,.,.
O=C(NCc1ccc(F)cc1)C1CCC(=O)N1CCc1ccccc1 (stereo unspecified),.,.,.,.,.,.
COc1ccc(CNC2CCCCC2C)c(OC)c1 (stereo unspecified),.,.,.,62,.,.
CCOc1ccccc1OCCCOc1ccc(C)cc1Br,.,.,.,.,.,.
CCC(CC)C(=O)N=C1SC2CS(=O)(=O)CC2N1CCc1ccc(OC)cc1 (stereo unspecified),77,.,.,80,.,.
COC(=O)c1sc(N)c(C(=O)OC)c1COC(=O)C1CC(=O)N(Cc2ccco2)C1 (stereo unspecified),91,.,.,79,.,.
COc1cc(-c2nnc(SCc3c(F)cccc3Cl)o2)cc(OC)c1OC,58,.,.,.,.,.
O=S(=O)(NCc1cn2ccsc2n1)c1ccc(Oc2ccccc2)cc1,80,.,.,69,.,.
SMILES,CYP2C9 inh,PostGolgi yeast,CYP2C19 act,CYP2C19 inh,CYP2C9 activ,PostGolgi ctrl
CCCCC(=O)Nc1ccc(NC(=O)CC)cc1OC,.,.,.,.,.,.
CCn1c(SC(C)C(=O)O)nnc1-c1cccnc1 (stereo unspecified),.,.,.,.,.,.
Cc1cc(C)n(-c2nncn2/N=C/c2ccccc2F)n1,.,.,.,.,.,.
CCn1nc(NC(=O)c2ccncc2)c2cc3ccccc3nc21,67,.,.,70,.,.
COc1cc(-c2nnc(SCc3ccccc3Cl)o2)cc(OC)c1OC,.,.,.,.,.,.
COc1cc(C(=O)N2CCN(C(=O)Cc3ccccc3)CC2)cc(OC)c1OC,.,.,.,.,.,.
O=C(O)CCC(=O)NNC(=O)CCC(=O)NCc1ccccc1,.,.,.,.,.,.
CN1CC(c2ccccc2)C2(SC(=S)N(Cc3ccco3)C2=O)C12C(=O)Nc1ccccc12 (stereo unspecified),95,.,.,96,.,.
CC(C)(C)c1ccc(S(=O)(=O)CCc2ccccn2)cc1,.,.,.,68.2,.,.
CCc1ccc(C2=NN(c3ccc(S(N)(=O)=O)cc3)C(c3ccc(F)cc3)C2)cc1 (stereo unspecified),.,.,.,.,.,91
